Reference: PubChem BioAssay AID1903 (Southern Research Specialized Biocontainment Screening …, 2009)
Among all 310,000 compounds or so, about 1,200 (0.39%) were called active. The rule behind the calls is not given here. Not all results are given here. Potency and affinity values are given separately.

These compounds were tested against Large T antigen (Simian virus 40) (UniProt P03070) (assay: TAg ATPase/helicase activity blockers – biochemical (AID 1903)). Conditions: SV40 large T antigen ATPase/helicase inhibition assay; at 20 µM; stronger effect = higher value.
Sequence of Large T antigen (Simian virus 40) (P03070 whole entry, looked up): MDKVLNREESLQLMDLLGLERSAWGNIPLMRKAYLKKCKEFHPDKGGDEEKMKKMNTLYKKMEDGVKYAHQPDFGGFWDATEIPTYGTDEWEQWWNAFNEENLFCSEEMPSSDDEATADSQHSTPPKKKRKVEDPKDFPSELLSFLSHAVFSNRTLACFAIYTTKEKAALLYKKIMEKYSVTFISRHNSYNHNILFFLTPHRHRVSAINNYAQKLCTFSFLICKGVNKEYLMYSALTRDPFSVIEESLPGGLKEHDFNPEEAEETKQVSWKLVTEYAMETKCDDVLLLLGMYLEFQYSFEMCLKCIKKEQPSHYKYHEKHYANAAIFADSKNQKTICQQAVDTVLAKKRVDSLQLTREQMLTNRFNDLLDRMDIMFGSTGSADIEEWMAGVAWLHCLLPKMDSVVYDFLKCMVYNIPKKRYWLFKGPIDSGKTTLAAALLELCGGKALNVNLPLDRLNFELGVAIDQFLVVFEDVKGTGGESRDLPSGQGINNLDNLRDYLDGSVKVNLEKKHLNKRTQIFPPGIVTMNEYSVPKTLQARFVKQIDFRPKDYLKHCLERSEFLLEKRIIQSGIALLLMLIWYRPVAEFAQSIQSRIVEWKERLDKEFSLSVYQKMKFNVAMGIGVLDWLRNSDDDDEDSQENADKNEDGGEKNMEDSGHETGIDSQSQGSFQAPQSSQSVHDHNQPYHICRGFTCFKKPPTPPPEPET

inhibition, inactive:
COc1ccc(-c2noc(Cc3ccccc3OC)n2)cc1 5.97%
CCOc1ccccc1C(=O)NCC(=O)N(C)Cc1cccnc1 0.45%
CC1CCc2cc(F)ccc2N1C(=O)c1cc2nc(-c3ccco3)cc(C(F)(F)F)n2n1 (centres undefined) 0.153%
Cc1ccc(-c2cc(O)cc3sc(=O)oc23)cc1C 9.82%
O=c1oc2c(-c3cccc(F)c3)cc(O)cc2s1 6.75%
Cc1cc(NC(=O)CSc2nnc3c(C)cc4ccccc4n23)no1 23.4%
CCc1cccc(C)c1NC(=O)CCCSc1nc2ccccc2s1 3.33%
COc1ccccc1-n1c(CNc2ccc(F)cc2)nnc1SCC(=O)Nc1cc(C)on1 25.1%
COc1ccc(NCc2nnc(SCC(=O)Nc3ccc(OC)cc3)n2C)cc1 9.42%
CCOc1ccc(NCc2nnc(SCC(=O)Nc3cc(C)on3)n2-c2ccccc2OC)cc1 15.1%
COc1ccc(NCc2nnc(SCC(=O)c3ccc(OC)cc3)n2C)cc1 21.2%
CS(=O)(=O)N1CCc2cc(S(=O)(=O)N3CCCCC3)ccc21 11.4%
COc1ccc(C(C)=O)cc1COc1ccc(Cl)cc1Cl 1.32%
Cc1ccc(S(=O)(=O)N(CC(=O)Nc2cccnc2)c2cccc(Br)c2)cc1 14.9%
Cc1cc(C)nc(Nc2ccc(C(=O)O)cc2)n1 3.63%
Cc1cc(C)nc(Nc2ccc(O)cc2)n1 45.6%
Oc1ccc(Nc2nnc(-c3ccc(O)cc3)c3ccccc23)cc1 20.3%
Oc1ccc(Nc2nc3ccccc3nc2Nc2ccc(O)cc2)cc1 35%
O=C(OC1CCCCC1=O)c1cccc(S(=O)(=O)N2CCOCC2)c1 (centres undefined) 1.22%
CC(=O)Nc1cccc(-c2csc(NCc3ccco3)n2)c1 13.3%
CCOC(=O)C1=C(C)Nc2nc(C)nn2C1c1cc(OC)ccc1OC (centres undefined) 5.76%
Nc1cccc2c3c(oc12)CCCC3 4.56%
O=C(Nc1ccc(-c2ccc3nncn3n2)cc1)C1CCCC1 0.86%
CCC(C)N(C(=O)COC(=O)c1ccccc1SCC(=O)N1CCCC1)C1CCS(=O)(=O)C1 (centres undefined) 1.39%
c1ccc(Cn2nnnc2CN2CCN(c3ncccn3)CC2)cc1 0.78%
CCCc1cc(C(N)=O)c(NC(=O)c2cc(C)on2)s1 8.78%
Cc1csc(C(=O)NCC(=O)NNC(=O)c2cccc(Cl)c2)c1 0.72%
CCn1nc(C(=O)Nc2nc3ccc(C)cc3s2)c2ccccc2c1=O 0.39%
COc1cc(/C=N/NC(=O)NC2CCCCC2)cc(OC)c1O 31.1%
COc1cc(/C=N/NC(=O)C2c3ccccc3Oc3ccccc32)ccc1O 13.3%
COc1cc(/C=N/NC(=O)NC23CC4CC(CC(C4)C2)C3)ccc1O 26.5%
COc1cc(/C=N/NC(=O)CC(=O)NC2CCCCC2)ccc1O 26.4%
COc1ccc(C(CNC(=O)c2ccc(S(=O)(=O)Nc3ccc(F)cc3)cc2)N(C)C)cc1 (centres undefined) -1%
CC(=O)Nc1ccc(S(=O)(=O)NCCC(=O)OCC(=O)N2CCN(C(=O)c3ccco3)CC2)cc1 2.76%
COc1ccc(OC)c(-c2csc3nnc(SCC(=O)Nc4ccc(NC(C)=O)cc4)n23)c1 3.77%
C=CCC(C(=O)NC(C)c1ccccc1)C(=O)NC(C)c1ccccc1 (centres undefined) 0.99%
CCOc1cc(NC(=O)c2ccccn2)c(OCC)cc1NC(=O)c1ccccc1 8.84%
CCOc1cc(N2C(=O)CC3CS(=O)(=O)CC32)c(OCC)cc1NC(=O)c1ccccc1 (centres undefined) -8.08%
CCCSc1nnc(N)s1 14.6%
CCN1C(=O)c2ccccc2Sc2ccc(C(=O)NCCC(C)C)cc21 18.1%
CCOC(=O)C1CCCN(S(=O)(=O)Cc2ccc(Cl)cc2)C1 (centres undefined) 5.43%
Cc1ccc(NC(=O)C(=O)NN)cc1 4.15%
NNC(=O)C(=O)Nc1ccc(Cl)c(Cl)c1 4.78%
Cc1ccc(N=C2C(=O)Nc3ccc(Br)cc32)cc1 4.2%
COC(=O)CN1C(=O)C(C)(C)Oc2ccc(C(=O)Nc3ccccc3F)cc21 -0.69%
Cc1csc(N/N=C/c2ccc([N+](=O)[O-])cc2)n1 12%
O=[N+]([O-])c1cc(/C=N\Nc2nc(-c3ccccc3)cs2)ccc1O 14.1%
O=C(c1ccc2c(c1)OCCO2)C1CCN(S(=O)(=O)c2ccc(F)cc2)CC1 0.84%
Cc1cc(C)n(/N=C/c2c[nH]c3ccccc23)c(=O)c1 0.69%
Fc1ccc(-c2n[nH]c(=S)n2/N=C/c2c[nH]c3ccccc23)cc1 1.41%
S=c1[nH]nc(-c2cc(-c3ccccc3)n[nH]2)n1/N=C/c1cccs1 10.5%
Cc1nnc(C)n1/N=C/c1cccs1 13.5%
CCCCn1c(O)c(N=NC(=O)c2ccccc2NS(=O)(=O)c2cccs2)c2ccccc21 14.3%
O=c1ccc(S(=O)(=O)N2CCC(Cc3ccccc3)CC2)c[nH]1 7.63%
CN(CCNC(=O)CCNC(=O)Cn1ccc2ccccc2c1=O)Cc1ccccc1 15.1%
Nc1nc(SCc2cccc([N+](=O)[O-])c2)n[nH]1 4.99%
CCn1c(SCC(=O)O)nnc1-c1ccccc1OC 1.77%
C=CCn1c(SCC(=O)Nc2ccc(C(=O)O)cc2)nnc1-c1cccnc1 8.53%
C=CCn1c(SCC(=O)Nc2ccc3c(c2)OCO3)nnc1-c1ccccc1OC 1.62%
CCn1c(SCC(=O)C(C)(C)C)nnc1-c1ccccc1OC -1.72%
CCn1c(SCC(=O)c2ccc(C)cc2)nnc1-c1ccncc1 3.96%
C=CCn1c(SCC(=O)NC2CCCC2)nnc1-c1cccnc1 3.08%
CCn1c(SCC(=O)OC)nnc1-c1ccc(C)cc1 22.5%
C=CCn1c(SCC(=O)c2ccc(OC)cc2)nnc1-c1cc2cccc(OC)c2o1 6.55%
